From PubChem BioAssay (NCATS)
Records with an inconclusive call do not appear. Values without a mark were called inactive. Calls of active or inactive are those of the source. The call rests on the fitted dose curve; in most records, active means well fitted curve in the direction sought with a large enough effect; inconclusive means small, poorly fitted or top-dose-only effect, or another doubt; inactive means no such curve, though single readings can be large; an effect the other way counts as inactive or inconclusive.

Assay: High Content Imaging Cell-Based qHTS for Inhibitors of the mTORC1 Signaling Pathway in MEF (Tsc2-/-, p53-/-) Cells (AID 2666);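 further: percent of cells scored positive for phospho-rpS6 Ser235/236 immunostaining by imaging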
Settings: series mostly up to 38.3 µM
How it was run: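 Read-out: % positive cells per well, with thresholds from highest- and lowest-signal wells, based on phospho-rpS6 (Ser235/236) intensity normalized to Hoechst nuclear stain. Cells: Tsc2-/-, p53-/- MEFs carrying empty vector; compound 24 hrs, 37 degree Celsius.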
Potency means the concentration at half of the fitted maximal effect.

Structure (SMILES) | outcome | Potency
COc1ccc(C(CN(C)C)C2(O)CCCCC2)cc1 (configuration not stated) | inactive | 
CC[C@@H](CO)NC(=O)[C@@H]1C=C2c3cccc4[nH]cc(c34)C[C@H]2N(C)C1 | inactive | 
C[C@@H]1O[C@@H](O[C@H]2C[C@@H](O)[C@]3(CO)[C@H]4[C@H](O)C[C@]5(C)[C@@H](C6=CC(=O)OC6)CC[C@]5(O)[C@@H]4CC[C@]3(O)C2)[C@H](O)[C@H](O)[C@H]1O | inactive | 
CCCN1CCC[C@@H]2Cc3[nH]ncc3C[C@H]21 |  | inactive
CC(CCc1ccccc1)NC(C)C(O)c1ccc(O)cc1 (configuration not stated) | inactive | 
N#CC(C#N)=Cc1ccc(O)c(O)c1 | inactive | 
CC(=O)[C@H]1CC[C@H]2[C@@H]3CC[C@H]4C[C@](C)(O)CC[C@]4(C)[C@H]3CC[C@]12C | inactive | 
Cc1cc2c(C(C)C)c(O)c(O)c(C=O)c2c(O)c1-c1c(C)cc2c(C(C)C)c(O)c(O)c(C=O)c2c1O |  | 2.61 µM (active)
Cc1cccc(C)c1NC(=O)CN1CCCC1=O | inactive | 
CC(C)=CCOc1c2occc2cc2ccc(=O)oc12 | inactive | 
COC[C@H]1OC(=O)c2coc3c2[C@@]1(C)C1=C(C3=O)C2CCC(=O)[C@@]2(C)C[C@H]1OC(C)=O (some centres not stated) | inactive | 
CC(O)(CS(=O)(=O)c1ccc(F)cc1)C(=O)Nc1ccc(C#N)c(C(F)(F)F)c1 (configuration not stated) | inactive | 
C=C(C)[C@H]1Cc2c(ccc3c2O[C@@H]2COc4cc(OC)c(OC)cc4[C@@H]2C3=O)O1 | inactive | 
O=c1[nH]c2ccccc2n1CCCN1CCC(n2c(=O)[nH]c3cc(Cl)ccc32)CC1 | inactive | 
CC[C@@H](CO)NC(=O)[C@@H]1C=C2c3cccc4c3c(cn4C)C[C@H]2N(C)C1 | inactive | 

Assay: High Content Imaging Cell-Based qHTS for Inhibitors of the mTORC1 Signaling Pathway in MEF Cells (AID 2667);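 on activity change, negative = inhibition: Tsc2-/- p53-/- MEFs stably re-expressing wild-type Tsc2 exposed 24 h; plate controls were DMSO wells for no effect and rapamycin control wells for full effect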
Settings: series mostly up to 38.3 µM; activity change, negative = inhibition: at the top concentration
How it was run: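 MEF (Tsc2-/-, p53-/-, WT Tsc2 re-expressed); cpd 24 h, 37 °C; PFA fix; Alexa-488 anti-p-rpS6 Ser235/236, PI, Hoechst; IN Cell imaging; Hoechst/Alexa-488 intensity ratio; % active cells, thresholds set from rapamycin and DMSO wells.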

Structure (SMILES) | activity change, negative = inhibition | Potency
COc1ccc(C(CN(C)C)C2(O)CCCCC2)cc1 (configuration not stated) | -100% | 
CC[C@@H](CO)NC(=O)[C@@H]1C=C2c3cccc4[nH]cc(c34)C[C@H]2N(C)C1 | -100% | 
C[C@@H]1O[C@@H](O[C@H]2C[C@@H](O)[C@]3(CO)[C@H]4[C@H](O)C[C@]5(C)[C@@H](C6=CC(=O)OC6)CC[C@]5(O)[C@@H]4CC[C@]3(O)C2)[C@H](O)[C@H](O)[C@H]1O | -100% | 
CCCN1CCC[C@@H]2Cc3[nH]ncc3C[C@H]21 |  | inactive
CC(CCc1ccccc1)NC(C)C(O)c1ccc(O)cc1 (configuration not stated) | -100% | 
N#CC(C#N)=Cc1ccc(O)c(O)c1 | -100% | 
CC(=O)[C@H]1CC[C@H]2[C@@H]3CC[C@H]4C[C@](C)(O)CC[C@]4(C)[C@H]3CC[C@]12C | -100% | 
Cc1cc2c(C(C)C)c(O)c(O)c(C=O)c2c(O)c1-c1c(C)cc2c(C(C)C)c(O)c(O)c(C=O)c2c1O |  | 14.7 µM (active)
c1ccc2c(c1)OCC(C1=NCCN1)O2 (configuration not stated) |  | 6.56 µM (active)
Cc1cccc(C)c1NC(=O)CN1CCCC1=O | -100% | 
CC(C)=CCOc1c2occc2cc2ccc(=O)oc12 | -100% | 
COC[C@H]1OC(=O)c2coc3c2[C@@]1(C)C1=C(C3=O)C2CCC(=O)[C@@]2(C)C[C@H]1OC(C)=O (some centres not stated) | -100% | 
CC(O)(CS(=O)(=O)c1ccc(F)cc1)C(=O)Nc1ccc(C#N)c(C(F)(F)F)c1 (configuration not stated) | -100% | 
C=C(C)[C@H]1Cc2c(ccc3c2O[C@@H]2COc4cc(OC)c(OC)cc4[C@@H]2C3=O)O1 |  | 0.0465 µM (active)
CN(C)C(=O)C(CCN1CCC(O)(c2ccc(Cl)cc2)CC1)(c1ccccc1)c1ccccc1 |  | 18.5 µM (active)
O=c1[nH]c2ccccc2n1CCCN1CCC(n2c(=O)[nH]c3cc(Cl)ccc32)CC1 | -100% | 
CC[C@@H](CO)NC(=O)[C@@H]1C=C2c3cccc4c3c(cn4C)C[C@H]2N(C)C1 | -100% | 

Assay: Cytometry Cell-Based qHTS for Inhibitors of the mTORC1 Signaling Pathway in MEF cells (AID 2668);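 on activity change, negative = inhibition: Tsc2-/- p53-/- mouse embryonic fibroblasts stably re-expressing wild-type Tsc2; percent cells positive for phospho-rpS6 Ser235/236 relative to propidium iodide stain; plate controls were DMSO wells for no effect and 7.5 nM rapamycin control wells for full effect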
Settings: mTORC1 pathway readout; series mostly up to 38.3 µM; activity change, negative = inhibition: at the top concentration
How it was run: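 MEFs (Tsc2-/-, p53-/- stably expressing WT Tsc2) treated 24 h at 37 degree Celsius, fixed, stained with Alexa-488 anti-phospho-rpS6 Ser235/236 and propidium iodide; Acumen laser scanning. Reported as % positive cells, phospho-S6 normalized to PI.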

Structure (SMILES) | activity change, negative = inhibition | Potency
COc1ccc(C(CN(C)C)C2(O)CCCCC2)cc1 (configuration not stated) | 6.16% | 
CC[C@@H](CO)NC(=O)[C@@H]1C=C2c3cccc4[nH]cc(c34)C[C@H]2N(C)C1 | -1.12% | 
C[C@@H]1O[C@@H](O[C@H]2C[C@@H](O)[C@]3(CO)[C@H]4[C@H](O)C[C@]5(C)[C@@H](C6=CC(=O)OC6)CC[C@]5(O)[C@@H]4CC[C@]3(O)C2)[C@H](O)[C@H](O)[C@H]1O | -0.809% | 
CCCN1CCC[C@@H]2Cc3[nH]ncc3C[C@H]21 |  | inactive
CC(CCc1ccccc1)NC(C)C(O)c1ccc(O)cc1 (configuration not stated) | -2.19% | 
N#CC(C#N)=Cc1ccc(O)c(O)c1 | 6.38% | 
CC(=O)[C@H]1CC[C@H]2[C@@H]3CC[C@H]4C[C@](C)(O)CC[C@]4(C)[C@H]3CC[C@]12C | 5.06% | 
c1ccc2c(c1)OCC(C1=NCCN1)O2 (configuration not stated) |  | 4.65 µM (active)
Cc1cccc(C)c1NC(=O)CN1CCCC1=O | 8.98% | 
CC(C)=CCOc1c2occc2cc2ccc(=O)oc12 | -2.57% | 
COC[C@H]1OC(=O)c2coc3c2[C@@]1(C)C1=C(C3=O)C2CCC(=O)[C@@]2(C)C[C@H]1OC(C)=O (some centres not stated) | -20.6% | 
CC(O)(CS(=O)(=O)c1ccc(F)cc1)C(=O)Nc1ccc(C#N)c(C(F)(F)F)c1 (configuration not stated) | 5.13% | 
C=C(C)[C@H]1Cc2c(ccc3c2O[C@@H]2COc4cc(OC)c(OC)cc4[C@@H]2C3=O)O1 |  | 0.0585 µM (active)
CN(C)C(=O)C(CCN1CCC(O)(c2ccc(Cl)cc2)CC1)(c1ccccc1)c1ccccc1 |  | 13.1 µM (active)
CC[C@@H](CO)NC(=O)[C@@H]1C=C2c3cccc4c3c(cn4C)C[C@H]2N(C)C1 | -2.26% | 
